According to PubChem BioAssay AID2061166 (Soto Lab, Mitchell Center for Alzheimers Disease and …, 2025):
Several values for one entry are separate records, joined by “and”; a condition that tells them apart may be missing. Equal values may be shown once. Activity calls are given as the source filed them.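 The calls were made as follows: active = mean tau seeding fluorescence area under 1% of vehicle, meaning inhibition above a set limit; inactive = the rest.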

The molecules below were run against Microtubule-associated protein tau (Homo sapiens) (UniProt P10636) (assay: blockers of AD brain-seeded tau fibril growth – biochemical, seed amplification, ThT fluorescence, primary screen (AID 2061166)). Details: Recombinant tau seeded by AD brain, ThT fluorescence AUC; at 100 µM; active compounds read high.
Sequence of Microtubule-associated protein tau (Homo sapiens) (P10636 whole entry, looked up): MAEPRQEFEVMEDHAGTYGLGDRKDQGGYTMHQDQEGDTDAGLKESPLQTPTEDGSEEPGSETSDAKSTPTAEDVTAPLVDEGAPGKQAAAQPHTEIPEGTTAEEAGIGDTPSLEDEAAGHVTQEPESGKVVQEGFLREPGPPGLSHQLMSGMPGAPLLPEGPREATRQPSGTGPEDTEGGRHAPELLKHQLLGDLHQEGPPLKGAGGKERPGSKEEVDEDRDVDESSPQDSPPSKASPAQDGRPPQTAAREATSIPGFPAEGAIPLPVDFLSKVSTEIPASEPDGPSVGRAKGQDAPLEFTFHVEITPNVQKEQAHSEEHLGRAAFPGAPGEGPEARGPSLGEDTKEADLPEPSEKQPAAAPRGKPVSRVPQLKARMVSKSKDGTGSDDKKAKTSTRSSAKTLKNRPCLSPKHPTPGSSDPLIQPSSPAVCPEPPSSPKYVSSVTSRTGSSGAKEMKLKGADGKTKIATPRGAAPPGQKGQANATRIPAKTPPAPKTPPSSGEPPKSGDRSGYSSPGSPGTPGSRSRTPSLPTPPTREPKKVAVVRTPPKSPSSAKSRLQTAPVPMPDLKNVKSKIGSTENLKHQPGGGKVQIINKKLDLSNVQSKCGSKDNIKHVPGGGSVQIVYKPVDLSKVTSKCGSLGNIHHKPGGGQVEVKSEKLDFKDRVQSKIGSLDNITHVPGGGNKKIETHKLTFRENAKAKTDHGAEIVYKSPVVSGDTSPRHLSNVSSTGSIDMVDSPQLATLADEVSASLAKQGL

SMILES | inhibition
C#Cc1cccc(Nc2ncnc3cc4c(cc23)OCCOCCOCCO4)c1 | -14.6% (inactive)
C[N+](C)=c1ccc2nc3ccc(N)cc3sc-2c1 | 100% (active)
CS(=O)(=O)OCCCCOS(C)(=O)=O | -40% (inactive)
CC(=O)OCC(=O)C1(O)C(C)CC2C3CCC4=CC(=O)C=CC4(C)C3(F)C(O)CC21C (configuration not stated) | 46.2% (inactive)
COc1cc2nc(N(C)CCCNC(=O)C3CCCO3)nc(N)c2cc1OC (configuration not stated) | 17.4% (inactive)
OC(c1cc(C(F)(F)F)nc2c(C(F)(F)F)cccc12)C1CCCCN1 (configuration not stated) | 66.4% (inactive)
COc1cc(C(=O)NCc2ccc(OCCN(C)C)cc2)cc(OC)c1OC | 10.7% (inactive)
Cc1ccc2c(c1)c1c(n2CCc2ccc(C)nc2)CCN(C)C1 | -29.9% (inactive)
OC(CCN1CCCCC1)(c1ccccc1)C1CCCCC1 (configuration not stated) | 21.7% (inactive)
CN(C)CC(c1ccc(O)cc1)C1(O)CCCCC1 (configuration not stated) | 15.1% (inactive)
CCOc1nc2cccc(C(=O)O)c2n1Cc1ccc(-c2ccccc2-c2nn[nH]n2)cc1 | 36.2% (inactive)
CCc1nc(N)nc(N)c1-c1ccc(Cl)cc1 | -7.97% (inactive)
Nc1nc2[nH]cc(CCc3ccc(C(=O)NC(CCC(=O)O)C(=O)O)cc3)c2c(=O)[nH]1 (configuration not stated) | 15.2% (inactive)
CCCNC1CCc2nc(N)sc2C1 (configuration not stated) | 13.7% (inactive) and -33.7% (inactive)
CCC(C(=O)O)c1ccc(N2Cc3ccccc3C2=O)cc1 (configuration not stated) | 26.9% (inactive)
CN=c1ccc2nc3ccc(N)cc3sc-2c1 | 100% (active)

SMILES | inhibition
CS(=O)(=O)c1ccc(C(=O)Nc2ccc(Cl)c(-c3ccccn3)c2)c(Cl)c1 | 44% (inactive)
CNC(=O)c1cc(Oc2ccc(NC(=O)Nc3ccc(Cl)c(C(F)(F)F)c3)cc2)ccn1 | -11% (inactive)
C#CCNC1CCc2ccccc21 (configuration not stated) | -62.3% (inactive)
CC(=O)C1CCC2C3CC=C4CC(O)CCC4(C)C3CCC12C (configuration not stated) | 41.9% (inactive)
O=C1C=C(NC(Cc2c[nH]c3ccccc23)C(=O)O)C(=O)c2ccccc21 (configuration not stated) | 52.4% (inactive)
CCc1cc2c(cc1N1CCC(N3CCOCC3)CC1)C(C)(C)c1[nH]c3cc(C#N)ccc3c1C2=O | -7.3% (inactive)
Cc1ccsc1C(=CCCN1CCCC(C(=O)O)C1)c1sccc1C (configuration not stated) | 3.27% (inactive)
CC(C)COc1ccc(CNC(=O)N(Cc2ccc(F)cc2)C2CCN(C)CC2)cc1 | -91.6% (inactive)
CCC1(O)C(=O)OCc2c1cc1n(c2=O)Cc2cc3c(CN(C)C)c(O)ccc3nc2-1 (configuration not stated) | 91.5% (inactive)
COC(=O)C1=COC(OC2OC(CO)C(O)C(O)C2O)C2C1CC(O)C2C (configuration not stated) | -52.1% (inactive)
CC(=O)Oc1cc(C(F)(F)F)ccc1C(=O)O | 27% (inactive)
CN(C)CCCN1c2ccccc2Sc2ccccc21 | 13.2% (inactive)
Cc1ccc(C(=O)c2cc(O)c(O)c([N+](=O)[O-])c2)cc1 | 77.7% (inactive)
CCN(CC)C(=S)SSC(=S)N(CC)CC | -17.5% (inactive)
Nc1ccccc1NC(=O)c1ccc(CNC(=O)OCc2cccnc2)cc1 | -34.7% (inactive)
Nc1cccc2c1CN(C1CCC(=O)NC1=O)C2=O (configuration not stated) | 42.8% (inactive)
